# Results as given in PubChem BioAssay AID463173 (ICCB-Longwood Screening Facility, Harvard Medical School, 2010).
# Screen size: about 52,000 compounds; about 4,300 (8.3%) were called active. This is one part of a sample in which actives are shown more often than they occur. Values without a mark were called inactive. No stated cut-off is given here; in the data, active means survival mostly below about 52% (no sharp cut-off); inactive means mostly above about 56%.
# System: DeltatarO mutant
# Assay: growth inhibition of S. aureus wild type versus tarO mutant, primary screen, teichoic acid synthesis inhibitors, RN4220, OD600 (AID 463173)
# Details: OD600, 18 h, hits give low values, screened at 18.75 µg/mL (by protocol)
row,Compound,survival
1,CCN1CCN(c2ncc3c(n2)CCN(Cc2ccc(Br)s2)C3)CC1,76%
2,CCC(=O)Oc1cc(C(C)(C)C)cc2cc(-c3nc(-c4ccc(OC)cc4OC)no3)c(=O)oc12,89%
3,CCc1nc2ccccc2n1CCCCOc1cccc(C)c1,-2% (active)
4,CCOc1cc(CNC(=O)c2cc(-c3ccc(Cl)s3)nc3ccccc23)ccc1OC,84%
5,CCc1ccc(CNCc2c(C(=O)O)n(Cc3cccc(F)c3)c3cc(OC)ccc23)cc1,79%
6,CCOc1ccc(C2Nc3ccccc3-c3nnc(SCc4ccccc4)nc3O2)cc1OC (stereo unspecified),50%
7,COc1ccc(-c2noc(N3CCN(c4cccc(C)c4C)CC3)n2)cc1OC,94%
8,COc1nc(Nc2ccc(C)cc2)nc(NC2CCCC2)n1,81%
9,COc1cc2c(cc1OC)C(c1ccc(F)cc1)N(c1ccc(F)cc1)C(=O)C2 (stereo unspecified),105%
10,CC(C)N1CC(C(=O)Nc2ccccc2)CC1=O (stereo unspecified),73%
11,Cc1nc(SCC(N)=O)c2c3c(sc2n1)CCCC3,80%
12,O=C(Nc1cc(-c2nc3ccccc3s2)ccc1Cl)c1cc2ccccc2o1,105%
13,COc1ccccc1N1CCN(C(=O)c2cc3c(s2)-c2ccccc2OC3)CC1,88%
14,Cc1cc(C)cc(OCCSc2nc(-c3ccc(C(C)(C)C)cc3)nc3cc(=O)[nH]n23)c1,83%
15,O=C(CCCn1c2ccccc2c(=O)c2ccccc21)Nc1cccc(Cl)c1,27% (active)
16,Cc1ccc(S(=O)(=O)Nc2ccc3c(c2)CCCN3C(=O)c2cccs2)cc1,75%
17,COc1ccccc1NC(=O)Cn1c(=O)n(Cc2ccc3c(c2)OCO3)c(=O)c2oc3ccccc3c21,77%
18,O=C(CSc1nnc(COc2ccc(Cl)cc2)o1)Nc1ccccc1,51%
19,Cc1ccc2c(=O)cc(C(=O)Nc3sc4c(c3C(=O)NCc3ccco3)CCC4)oc2c1,78%
20,Cc1ccc(NC(c2cccc(Cl)c2)c2nnc(-c3ccccc3)o2)cc1F (stereo unspecified),99%
21,CC(C)c1ccc(NC(=O)C2CCN(C(=O)c3ccc(F)cc3)CC2)cc1,61%
22,CC(=O)Nc1ccc(NC(=O)CCc2c(C)nc3c(c(C)nn3-c3ccc(C)cc3)c2C)cc1,114%
23,CCCc1cc(=O)[nH]c(Nc2cccc(Cl)c2Cl)n1,68%

row,Compound,survival
1,COc1ccc2oc(=O)cc(CN3CCN(C(=O)c4ccccc4)CC3)c2c1,41% (active)
2,CN(C(=S)SCC1=CCS(=O)(=O)C1)C1CCS(=O)(=O)C1 (stereo unspecified),94%
3,Cc1ccc(NC(=O)C2CCN(S(=O)(=O)c3c(C)noc3C)CC2)cc1,105%
4,COc1cccc(C(=O)NC(c2ccc(Cl)cc2)c2cc(Cl)c3cccnc3c2O)c1 (stereo unspecified),89%
5,Cc1ccn2c(NC(=O)c3cccc(Cl)c3)c(-c3ccccc3)nc2c1,65%
6,Cc1ccc(C)c(N2CCN(S(=O)(=O)c3ccc(F)c(C(=O)Nc4ccc(Cl)cc4Cl)c3)CC2)c1,96%
7,COc1ccc(NC(=O)c2ccc3c(=O)n4nc(Nc5cc(C)ccc5C)sc4nc3c2)cc1,116%
8,CC(=O)c1ccc(NC(=O)c2cc(C)nc3c2c(C)nn3-c2ccc(C)cc2)cc1,102%
9,COc1ccc(OC)c(NC(=O)c2cn3c4c(ccc(Cl)c4c2=O)OC(C)C3)c1 (stereo unspecified),87%
10,CCCC(=O)Oc1c(Sc2ccc(C)cc2)c(C)nn1-c1ccccc1,56%
11,Cc1ccc(CNC(=O)c2ccc3c(c2)N(Cc2cccc(Cl)c2)C(=O)CS3)cc1,40% (active)
12,Cc1nnc(NC(=O)C(C)N2CCCC2)s1 (stereo unspecified),97%
13,COC(=O)C1CCN(S(=O)(=O)c2cc3c4c(c2)CC(=O)N4CCC3)CC1,37% (active)
14,COc1ccc(NC(=O)c2cc3c(s2)-c2c(C)cccc2OC3)c(OC)c1,51% (active)
15,CCOC(=O)N1CCN(Cc2nc3cc(NC(=O)C(C)C)ccc3n2C(C)C)CC1,68%
16,CC(NC1CCCC1)c1ccccc1 (stereo unspecified),84%
17,Cc1ccccc1C(=O)NC1CCN(Cc2nnnn2C2CCCC2)CC1,101%
18,Cc1cccc(CNC(=O)c2oc3c(c2C)-c2nn(Cc4cccc(Cl)c4)cc2CC3)c1,97%
19,COc1cccc(NC(=O)c2oc3ccccc3c2NC(=O)C2CCCCC2)c1,66%
20,Cc1cccc(NC(=O)CSc2nnc3[nH]c(=O)cc(C)n23)c1C,75%
21,Cc1cccc(OCC(=O)Nc2ccc3c(c2)N(C)C(=O)c2ccccc2S3)c1,73%
22,COc1ccc(S(=O)(=O)Nc2cc(-c3cn4ccccc4n3)ccc2C)cc1,102%
23,COc1ccc(-c2c(C)nn3c(-c4ccccc4)cc(C)nc23)cc1OC,38% (active)
